# Screens from PubChem BioAssay.
# Only some compounds are listed: those with a hit (about 3.9% of all), similar ones and a draw of the others.
# AHR activator – activates the human aryl hydrocarbon receptor; hit rate 2.5% among 320,000; AHR-responsive luciferase reporter cells, luminescence; P35869; AID 2796; activation, % at 5 µM; in the data active means activation above about 47%;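 further: 0% = vehicle wells and 100% = reference agonist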
# HGIII-sPLA2 inh – Blocks human group III sPLA2 activity. AID 743126. Q9NZ20. hit rate 0.56% among 370,000. inhibition, % at 12.2 µM. QFRET BODIPY PC-A2 liposome hydrolysis, fluorescence;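 active means inhibition above mean plus 3 SD of compounds lying within the high and low control bounds, cut at about 19% in these data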;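 further: 0% = median of test compound wells and 100% = no enzyme DMSO wells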
# PLC-beta3 inh – PLC-beta3 (human) inhibition, primary screen | Q01970 | Purified PLC-beta3, fluorogenic substrate, fluorescence | inhibition, % at 12.2 µM | hit rate 0.18% among 370,000;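 further: 0% = median of compound wells on plate and 100% = full blocker control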
# Target sequence (Q01970 whole entry, looked up): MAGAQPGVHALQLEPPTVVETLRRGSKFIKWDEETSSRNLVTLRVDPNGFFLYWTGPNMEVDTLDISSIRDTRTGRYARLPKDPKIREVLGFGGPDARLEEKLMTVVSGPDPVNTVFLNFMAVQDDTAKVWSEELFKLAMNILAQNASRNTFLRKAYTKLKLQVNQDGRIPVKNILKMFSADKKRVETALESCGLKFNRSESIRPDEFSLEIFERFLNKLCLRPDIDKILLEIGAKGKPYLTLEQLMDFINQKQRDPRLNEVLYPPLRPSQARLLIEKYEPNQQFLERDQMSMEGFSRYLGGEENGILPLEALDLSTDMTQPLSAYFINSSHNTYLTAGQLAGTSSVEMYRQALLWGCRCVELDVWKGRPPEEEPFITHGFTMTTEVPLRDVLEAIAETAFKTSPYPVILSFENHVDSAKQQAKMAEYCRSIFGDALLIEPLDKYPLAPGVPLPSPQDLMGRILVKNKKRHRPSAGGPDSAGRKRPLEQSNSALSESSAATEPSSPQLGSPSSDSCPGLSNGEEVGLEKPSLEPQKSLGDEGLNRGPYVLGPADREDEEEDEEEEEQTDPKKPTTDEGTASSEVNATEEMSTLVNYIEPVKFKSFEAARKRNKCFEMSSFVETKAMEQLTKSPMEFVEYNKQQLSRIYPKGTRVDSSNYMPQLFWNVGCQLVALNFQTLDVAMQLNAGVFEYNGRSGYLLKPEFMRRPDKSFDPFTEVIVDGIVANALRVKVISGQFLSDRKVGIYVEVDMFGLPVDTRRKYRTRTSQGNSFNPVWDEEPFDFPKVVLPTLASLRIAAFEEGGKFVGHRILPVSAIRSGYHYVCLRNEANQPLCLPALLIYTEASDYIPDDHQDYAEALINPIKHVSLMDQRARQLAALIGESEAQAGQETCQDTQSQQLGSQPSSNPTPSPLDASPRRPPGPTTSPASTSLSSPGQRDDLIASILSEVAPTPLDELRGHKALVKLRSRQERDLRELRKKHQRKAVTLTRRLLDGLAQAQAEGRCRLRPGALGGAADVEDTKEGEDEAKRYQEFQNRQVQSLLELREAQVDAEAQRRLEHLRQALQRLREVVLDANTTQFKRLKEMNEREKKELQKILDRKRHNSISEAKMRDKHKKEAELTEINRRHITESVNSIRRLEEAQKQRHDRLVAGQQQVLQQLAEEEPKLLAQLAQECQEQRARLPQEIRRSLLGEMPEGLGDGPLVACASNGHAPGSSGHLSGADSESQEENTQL
# HIF act – HIF pathway transcriptional activation; U2OS HRE-luciferase reporter, luminescence; normalized: DMSO 0%, desferrioxamine 100%; activation, % at 7.5 µM (by protocol); hit rate 0.32% among 300,000; AID 1910;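 active means mean activation of at least 10% of the iron chelator positive control signal, with at least half of replicates also reaching 10%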
# PLCg1 inh – inhibitors of human phospholipase C gamma1. hit rate 0.84% among 370,000. AID 720700. inhibition, % at 12.2 µM. purified PLC-gamma1, fluorogenic substrate, fluorescence; in the data active means inhibition above about 9.5%
# CR mimetic SO – yeast age-related superoxide inhibition as caloric restriction mimetic; hit rate 0.18% among 330,000; S. cerevisiae aged cells, superoxide DHE fluorescence; hits give low values; superoxide response (% of plate mean), % at 10 µM;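 active means superoxide response under a set limit, about three screen SD below normal, cut at about 65% in these data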;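 further: yeast aged for seven days with compound at 30 °C before DHE staining; 100% = average MFI of all compound-treated wells on the plate with controls excluded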
# PLCg1 ctr – counter-screen for PLC-beta3 inhibitors: inhibitors of human PLC-gamma1; purified PLC-gamma1, fluorogenic substrate, fluorescence; shares compounds with PLCg1 inh; AID 743258; hit rate 3.1% among 3,300; inhibition, % at 12.3 µM; in the data active means inhibition above about 9.5%
# PLCbeta3 conf – confirmation of human PLC-beta3 inhibitors; shares compounds with PLCg1 inh; purified PLC-beta3, fluorogenic substrate fluorescence; inhibition, % at 12.3 µM; hit rate 1% among 3,300; AID 743261
# hGIII sPLA2 conf – human GIII-sPLA2 inhibition, confirmation | shares compounds with HGIII-sPLA2 inh | recombinant hGIII-sPLA2, BODIPY PC-A2 QFRET fluorescence | inhibition, % at 12.2 µM | hit rate 34% among 2,000;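 active means mean inhibition across triplicates above the hit cutoff set in the earlier primary screen, cut at about 19% in these data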;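 further: 0% = enzyme with DMSO and 100% = DMSO wells lacking enzyme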
# 535nm interf – 535nm fluorescence interference, HGIII-sPLA2 counter-screen. shares compounds with HGIII-sPLA2 inh. BODIPY FL product fluorescence interference, QFRET. inhibition, % at 12.2 µM. hit rate 8.5% among 2,000. AID 743282;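 active means average inhibition above the solvent-only control mean plus 3 SD, cut at about 6% in these data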;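 further: 0% = DMSO with substrate plus product and 100% = DMSO with substrate alone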
# BODIPY interf DR – counter-screen for HGIII-sPLA2 inhibitors: 535nm fluorescence interference, dose response | shares compounds with HGIII-sPLA2 inh | BODIPY FL product fluorescence interference, cell-free | 240 tested, under 10 active | IC50, µM;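 active means IC50 at or below 10 µM; inactive means IC50 above 10 µM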
# Numbers without * were called inactive; i = inactive; · = no result shown. Unless noted, no stated cut-off is given here; in the data, active means inhibition above about 11%; inactive means the rest.
SMILES,AHR activator,HGIII-sPLA2 inh,PLC-beta3 inh,HIF act,PLCg1 inh,CR mimetic SO,hGIII sPLA2 conf,535nm interf,others
CCC(Oc1ccccc1)C(=O)NCCOC (stereo not given),-1,21*,5,0,-3,100,0,-7,
COC(=O)C1=C(C)NC(C)=C(C(=O)OC)C1c1ccccn1,0,22*,-108,0,-71,104,3,-5,
CC(c1ccccc1)n1c(-c2ccccc2F)n[nH]c1=S (stereo not given),0,24*,8,-1,9.9*,107,8,-1,PLCg1 ctr=5;PLCbeta3 conf=2
C/C(=N/NC(=O)CN1CCN(Cc2ccccc2Cl)CC1)c1cccc(O)c1,·,-6,-3,·,-3,·,·,·,
O=[N+]([O-])c1ccc(N=Nc2ccc(O)cc2O)cc1,0,2,4,0,7,113,·,·,
Cc1ccccc1OCCCN1C(=O)C(=O)c2cccc(C)c21,3,28*,2,0,3,102,38*,-2,BODIPY interf DR=>122
CCCNS(=O)(=O)c1ccc(CCC(=O)N2CCN(CC)CC2)cc1,1,21*,0,0,-1,93,-2,-7,
Nc1sc(-c2ccccc2)cc1C(=O)NCCN1CCOCC1,·,20*,-11,·,1,·,7,-7,
Cc1cc(NC(=O)C(C)SCC(=O)OCc2ccc(Cl)cc2Cl)no1 (stereo not given),2,-5,-7,·,-2,76,·,·,
Oc1ccc(Nc2ccccc2F)c2cccnc12,·,0,-55,·,-38,·,·,·,
Cn1c(NC(=O)c2ccco2)cc(=O)n(C)c1=O,2,3,4,·,0,96,·,·,
COc1ccc(CNC(=O)C2CCCN(c3nc4ccccc4o3)C2)cc1 (stereo not given),·,8,3,·,1,·,·,·,
O=S(=O)(O)c1cc(Cl)cc(N=Nc2ccc(O)cc2O)c1O,·,49*,-6,·,13*,·,-38,-15,PLCg1 ctr=-152;PLCbeta3 conf=-151
COc1ccc(C(=O)Nc2cc(=O)n(C)c(=O)n2C)cc1,2,6,0,0,-2,89,·,·,
CCCCCCCCN1C(=O)[C@@H](CC(=O)NCc2cccc(C(F)(F)F)c2)C[C@@]2(C(=O)OC)C1=C[C@H](COCc1ccccc1)O[C@@H]2C,·,-11,-1,·,2,·,·,·,
O=C(Nc1nc(-c2ccccc2)c(-c2ccccc2)s1)c1ccc(S(=O)(=O)N2CCCCC2)cc1,0,23*,1,0,-2,100,-8,2,
C=CCNC(=S)NNC(=O)c1ccc(C)c(Cl)c1,-2,23*,2,0,13*,131,21*,3,PLCg1 ctr=-5;PLCbeta3 conf=0
C[C@@H]1COc2cc(NCCCN3CCOCC3)ccc2S(=O)(=O)N1,·,7,-1,·,-1,·,·,·,
CCOC(=O)NN1C(=O)c2ccccc2NC1c1ccc(OC)cc1 (stereo not given),-1,21*,i,0,i,105,4,-6,
Cc1ccc(-c2nc(CS(=O)CC(=O)NCc3ccco3)c(C)o2)cc1 (stereo not given),3,-1,-9,0,-2,96,·,·,
COc1cc(/C=N/N=C(\N)c2nonc2N)ccc1O,-1,25*,1,3,3,102,1,-7,
CC(=O)Nc1ccc(-c2ccnc3c2CC(C)(C(=O)NC(C)C)O3)cc1 (stereo not given),·,21*,-1,·,12*,·,2,-9,PLCg1 ctr=-8;PLCbeta3 conf=-1
NC(Cc1ccc(C(F)(F)F)cc1)c1csc(Nc2cc(Oc3ccccc3)ncn2)n1 (stereo not given),·,25*,-12,·,9.7*,·,13,-10,PLCg1 ctr=-4;PLCbeta3 conf=-2
COc1cc(/C=N/n2c(COc3ccccc3)n[nH]c2=S)cc(OC)c1OC(C)=O,0,24*,-7,0,0,103,17,-2,
CS(=O)(=O)Nc1ccccc1C(=O)NCCSc1ccccc1,4,-4,-32,1,-21,92,·,·,
SMILES,AHR activator,HGIII-sPLA2 inh,PLC-beta3 inh,HIF act,PLCg1 inh,CR mimetic SO,hGIII sPLA2 conf,535nm interf,others
C/C(=N\NC(=O)c1ccccc1F)c1ccc2c(c1)Nc1ccccc1S2,-5,20*,-25,2,-22,84,45*,10*,
CCN(C(=O)CSc1nnc(SC(C)C)s1)C1CCS(=O)(=O)C1 (stereo not given),4,12,-7,·,0,88,·,·,
CC(C)[C@H](NC(=O)c1ccco1)C(=O)NCc1ccccc1,0,7,-4,-1,9,92,·,·,
COc1ccc(NC(=O)Nc2cnccn2)c(OC)c1,2,5,-6,1,1,105,·,·,
COc1cccc(Sc2ccccc2CN(C)C)c1,-6,20*,4,0,-2,106,-3,-19,
Cc1ccc(C(=O)NCC(=O)NCC(=O)OCC(=O)c2ccc(F)cc2)cc1,7,27*,-11,-1,13*,92,3,-11,PLCg1 ctr=-5;PLCbeta3 conf=-2
COC(=O)C1=C(C)N(Cc2ccccc2C(F)(F)F)C(=NCc2cccc(C(F)(F)F)c2)NC1c1ccc(F)cc1 (stereo not given),·,-7,8,·,6,·,·,·,
O=C(NCCN1CCOCC1)c1ccccc1-c1ccccc1,-1,8,-1,0,1,120,·,·,
Cc1cccc2c1N(CCCOc1ccc(C(C)(C)C)cc1)C(=O)C2=O,-1,·,·,0,·,87,·,·,
O=C(c1cc(O)c(O)c([N+](=O)[O-])c1)c1ccccc1F,-1,29*,3,·,10.0*,107,15,3,PLCg1 ctr=-3;PLCbeta3 conf=-1
Oc1ccccc1/C=N/NC(=S)NC1CC2CCC1C2 (stereo not given),18,28*,-97,2,-82,87,18,7.3*,
Cc1c[nH]c2cccc(-c3c(Cl)cccc3Cl)c12,·,-17,-6,·,2,·,·,·,
COc1ccccc1/C=C/C=N/NC(=O)c1ccccn1,13,20*,-131,2,-85,96,6,-8,
Cc1ccc(C2CC2C(=O)NNC(=S)Nc2cccc(Cl)c2)cc1 (stereo not given),3,23*,4,0,7,78,-9,10.0*,
